# Read-outs that look alike come from different tables or passages of the source.
# Key:
# Parameters in all cases: species or system human, MV4-11 + K-562 + COLO205 + SK-N-BE2 + OVCAR-8
# ADCK3 = conditions: read-out: apparent Kd, n = 1
# CLK1 = conditions: read-out: apparent Kd, n = 1
# CLK4 = conditions: read-out: apparent Kd, n = 1
# FER = conditions: read-out: apparent Kd, n = 1
# FES = conditions: read-out: apparent Kd; compound concentrations: 100 nM and 1000 nM (sheet 'Samples'), CATDS: 6.2151263603986602E-2; n = 1
# IGF1R = conditions: read-out: apparent Kd, n = 1
# INSR = conditions: read-out: apparent Kd, n = 1
# PLK1 = conditions: read-out: apparent Kd, n = 1
# PRKCZ = conditions: read-out: apparent Kd; compound concentrations: 100 nM and 1000 nM (sheet 'Samples'), CATDS: 4.7711419359540999E-2; n = 1
# PTK2B = conditions: read-out: apparent Kd; compound concentrations: 100 nM and 1000 nM (sheet 'Samples'), CATDS: 0.144435732024948; n = 1
# PTK2 = conditions: read-out: apparent Kd; compound concentrations: 100 nM and 1000 nM (sheet 'Samples'), CATDS: 9.0293978496921806E-2; n = 1
# RIPK3 = conditions: read-out: apparent Kd; compound concentrations: 100 nM and 1000 nM (sheet 'Samples'), CATDS: 4.6981822696137099E-2; n = 1
# TNK1 = conditions: read-out: apparent Kd; compound concentrations: 100 nM and 1000 nM (sheet 'Samples'), CATDS: 8.1384476326193098E-2; n = 1
# TTK = conditions: read-out: apparent Kd; compound concentrations: 100 nM and 1000 nM (sheet 'Samples'), CATDS: 4.6872796614934702E-2; n = 1
# AKT2 = conditions: read-out: apparent Kd, compound concentrations: 100 nM and 1000 nM (sheet 'Samples'), n = 1
# ATM = conditions: read-out: apparent Kd; compound concentrations: 100 nM and 1000 nM (sheet 'Samples'), CATDS: 0.21297510466852801; n = 1
# CAMK4 = conditions: read-out: apparent Kd, compound concentrations: 100 nM and 1000 nM (sheet 'Samples'), n = 1
# CDK6 = conditions: read-out: apparent Kd; compound concentrations: 100 nM and 1000 nM (sheet 'Samples'), CATDS: 7.4930063387868798E-2; n = 1
# CDKL5 = conditions: read-out: apparent Kd; compound concentrations: 100 nM and 1000 nM (sheet 'Samples'), CATDS: 9.7869696626463096E-2; n = 1
# CSNK1E = conditions: read-out: apparent Kd; compound concentrations: 100 nM and 1000 nM (sheet 'Samples'), CATDS: 6.4509222244259798E-2; n = 1
# CSNK2A1;CSNK2A3 = conditions: read-out: apparent Kd; compound concentrations: 100 nM and 1000 nM (sheet 'Samples'), CATDS: 6.2096943354302901E-2; n = 1
# MAP2K1 = conditions: read-out: apparent Kd, compound concentrations: 100 nM and 1000 nM (sheet 'Samples'), n = 1
# MAP2K2 = conditions: read-out: apparent Kd, compound concentrations: 100 nM and 1000 nM (sheet 'Samples'), n = 1
# NNT = conditions: read-out: apparent Kd; compound concentrations: 100 nM and 1000 nM (sheet 'Samples'), CATDS: 7.4633464586539203E-2; n = 1
# NQO1 = conditions: read-out: apparent Kd, compound concentrations: 100 nM and 1000 nM (sheet 'Samples'), n = 1
# RIOK2 = conditions: read-out: apparent Kd, compound concentrations: 100 nM and 1000 nM (sheet 'Samples'), n = 1
# CLK2 = conditions: read-out: apparent Kd; compound concentrations:100 nM and 1000 nM (sheet 'Samples'); n = 1
# PIK3CA = conditions: read-out: apparent Kd; compound concentrations:100 nM and 1000 nM (sheet 'Samples'); n = 1
# AKT3 = conditions: read-out: apparent Kd; compound concentrations: 100 nM and 1000 nM (sheet 'Samples'), CATDS: 0.236310491034597; n = 1
# CDK13 = conditions: read-out: apparent Kd; compound concentrations: 100 nM and 1000 nM (sheet 'Samples'), CATDS: 0.20413342280503199; n = 1
# ADCK1 = conditions: read-out: apparent Kd; compound concentrations: 100 nM and 1000 nM (sheet 'Samples'), CATDS: 0.14545775949077999; n = 1
# FLT3 = conditions: read-out: apparent Kd; compound concentrations: 100 nM and 1000 nM (sheet 'Samples'), CATDS: 0.830735386752396; n = 1
# PDGFRB = conditions: read-out: apparent Kd; compound concentrations: 100 nM and 1000 nM (sheet 'Samples'), CATDS: 0.32052418925239901; n = 1
# AKT1 = conditions: read-out: apparent Kd; compound concentrations: 100 nM and 1000 nM (sheet 'Samples'), CATDS: 0.104224113270125; n = 1
# CSNK1A1 = conditions: read-out: apparent Kd; compound concentrations: 100 nM and 1000 nM (sheet 'Samples'), CATDS: 0.102191451764392; n = 1
# ZAK = conditions: read-out: apparent Kd; compound concentrations: 100 nM and 1000 nM (sheet 'Samples'), CATDS: 0.14081253885296899; n = 1
# [1] = compound concentrations:100 nM and 1000 nM (sheet 'Samples')
compound,measurement,setting,value
COc1cc(C)c(NC(=O)CN(C)C)cc1Nc1nc(Nc2cccc(F)c2C(N)=O)c2cc[nH]c2n1 [GSK2213727A],potency estimated from few doses,"ADCK3; compound concentrations: 100 nM and 1000 nM (sheet 'Samples'), CATDS: 5.9808730869804497E-2",688 nM
same,potency estimated from few doses,"CLK1; compound concentrations: 100 nM and 1000 nM (sheet 'Samples'), CATDS: 7.7083223058971695E-2",335 nM
same,potency estimated from few doses,"CLK4; compound concentrations: 100 nM and 1000 nM (sheet 'Samples'), CATDS: 5.4708251309819003E-2",936 nM
same,potency estimated from few doses,"FER; compound concentrations: 100 nM and 1000 nM (sheet 'Samples'), CATDS: 0.15534788887379899",82.7 nM
same,potency estimated from few doses,FES,609 nM
same,potency estimated from few doses,"IGF1R; compound concentrations: 100 nM and 1000 nM (sheet 'Samples'), CATDS: 0.14317930106922699",94.7 nM
same,potency estimated from few doses,"INSR; compound concentrations: 100 nM and 1000 nM (sheet 'Samples'), CATDS: 0.19841534550213699",56.7 nM
same,potency estimated from few doses,"PLK1; compound concentrations: 100 nM and 1000 nM (sheet 'Samples'), CATDS: 5.09869917251893E-2",1230 nM
same,potency estimated from few doses,PRKCZ,1660 nM
same,potency estimated from few doses,PTK2B,93.3 nM
same,potency estimated from few doses,PTK2,231 nM
same,potency estimated from few doses,RIPK3,1790 nM
same,potency estimated from few doses,TNK1,293 nM
same,potency estimated from few doses,TTK,1810 nM
Cc1nc(-c2ccccc2)n2nc(NCCCN3CCOCC3)ncc12 [GW874091X],potency estimated from few doses,"ADCK3; compound concentrations: 100 nM and 1000 nM (sheet 'Samples'), CATDS: 9.8029447870553399E-2",915 nM
same,potency estimated from few doses,AKT2; CATDS: 6.9315360856789104E-2,1850 nM
same,potency estimated from few doses,ATM,287 nM
same,potency estimated from few doses,CAMK4; CATDS: 7.7064865846565897E-2,1460 nM
same,potency estimated from few doses,CDK6,1550 nM
same,potency estimated from few doses,CDKL5,917 nM
same,potency estimated from few doses,CSNK1E,2210 nM
same,potency estimated from few doses,CSNK2A1;CSNK2A3,2450 nM
same,potency estimated from few doses,MAP2K1; CATDS: 6.2459835665012599E-2,2410 nM
same,potency estimated from few doses,MAP2K2; CATDS: 6.9306858675437497E-2,1850 nM
same,potency estimated from few doses,NNT,1560 nM
same,potency estimated from few doses,NQO1; CATDS: 8.3466895844620997E-2,1240 nM
same,potency estimated from few doses,RIOK2; CATDS: 6.3640535742752496E-2,2290 nM
CNC(=O)c1c(F)cccc1Nc1nc(Nc2cc3c(cc2OC)CCN3C(=O)CN(C)C)nc2[nH]ccc12 [GSK1838705],potency estimated from few doses,ADCK3; [1],1340 nM
same,potency estimated from few doses,CLK1; [1],376 nM
same,potency estimated from few doses,CLK2,600 nM
same,potency estimated from few doses,CLK4; [1],137 nM
same,potency estimated from few doses,FER; [1],133 nM
same,potency estimated from few doses,IGF1R; [1],1130 nM
same,potency estimated from few doses,INSR; [1],759 nM
same,potency estimated from few doses,PIK3CA,176 nM
same,potency estimated from few doses,PLK1; [1],2350 nM
Cc1ccc(C)c(NC(=O)NC2CCN(c3ccnc(Nc4ccc(F)cc4)n3)C2)c1 (centres unmarked) [GSK1379720A],potency estimated from few doses,"ADCK3; compound concentrations: 100 nM and 1000 nM (sheet 'Samples'), CATDS: 0.42611261301479197",388 nM
same,potency estimated from few doses,AKT3,1130 nM
same,potency estimated from few doses,CDK13,1630 nM
same,potency estimated from few doses,NQO1; CATDS: 0.22110563940730901,1330 nM
COc1cc(Nc2ncc(-c3ccccc3)o2)cc(OC)c1 [GW631581B],potency estimated from few doses,ADCK1,1650 nM
same,potency estimated from few doses,CAMK4; CATDS: 0.15107138054909999,1410 nM
same,potency estimated from few doses,FLT3,8.16 nM
same,potency estimated from few doses,MAP2K2; CATDS: 0.139234608718731,2010 nM
same,potency estimated from few doses,PDGFRB,85.4 nM
COc1cccc(-n2cnc3c(N)ncnc32)c1 [SKF-97416],potency estimated from few doses,"ADCK3; compound concentrations: 100 nM and 1000 nM (sheet 'Samples'), CATDS: 0.45631454504768898",155 nM
same,potency estimated from few doses,AKT1,2120 nM
same,potency estimated from few doses,AKT2; CATDS: 0.10421017655023999,2120 nM
same,potency estimated from few doses,CSNK1A1,2240 nM
same,potency estimated from few doses,MAP2K1; CATDS: 0.110237039965707,1830 nM
same,potency estimated from few doses,NQO1; CATDS: 0.123163223225838,1400 nM
same,potency estimated from few doses,RIOK2; CATDS: 0.117096482211817,1580 nM
same,potency estimated from few doses,ZAK,1050 nM
